Experimental data: PubChem BioAssay (NCI)
“And” between values parts separate entries of the source, which are not always exact repeats. Identical values can stand only once. Compounds without any hit were thinned out: in the full panel of roughly 83,000, 20% have a hit.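 Cell lines were cultured in 96-well plates, exposed to a single compound concentration, and assessed for percent growth 48 hours later.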 The source made the active and inactive calls. How the source made its calls: active means growth percent below 10; inactive means the rest.

Legend:
Assay in all cases: NCI-60 one-dose screen, 48 h (100 = growth as untreated, 0 = no growth, -100 = all killed)
Details in all cases: 10 µM
[1] = tested on: NCI-H23 lung
[2] = tested on: NCI-H522 lung
[3] = tested on: MDA-MB-231 breast
[4] = tested on: M14 melanoma
[5] = tested on: SK-MEL-5 melanoma
[6] = tested on: LOX IMVI melanoma
[7] = tested on: CCRF-CEM leukemia
[8] = tested on: MOLT-4 leukemia
[9] = tested on: SR leukemia
[10] = tested on: OVCAR-8 ovarian
[11] = tested on: OVCAR-5 ovarian
[12] = tested on: OVCAR-4 ovarian
[13] = tested on: SK-OV-3 ovarian
[14] = tested on: IGROV1 ovarian
[15] = tested on: HS 578T breast
[16] = tested on: NCI/ADR-RES ovarian
[17] = tested on: T-47D breast
[18] = tested on: SW-620 colon
[19] = tested on: MCF7 breast
[20] = tested on: HCT-116 colon

| Compound | growth [1] | growth [2] | growth [3] | growth [4] | growth [5] | growth [6] | growth [7] | growth [8] | growth [9] | growth [10] | growth [11] | growth [12] | growth [13] | growth [14] | growth [15] | growth [16] | growth [17] | growth [18] | growth [19] | growth [20] |
| --- | --- | --- | --- | --- | --- | --- | --- | --- | --- | --- | --- | --- | --- | --- | --- | --- | --- | --- | --- | --- |
| C/C=C/CC(C)C(O)[C@H](NC(=O)[C@@H]1CCCN1C(=O)C(C)(C)NC(=O)CCCCCCC)C(=O)N[C@@](C)(CC)C(=O)N[C@@H](CCC(N)=O)C(=O)N[C@H](CCC(N)=O)C(=O)NC(C)(C)C(=O)NC(C)(C)C(=O)N[C@@H](CCC(N)=O)C(=O)N[C@H](CC(C)C)C(=O)N[C@H](CO)CC(C)C (some centres undefined) | 16.4% (inactive) | 103% (inactive) and -8.57% (active) | 108% (inactive) and -6.87% (active) | 103% (inactive) and 25.1% (inactive) | 100% (inactive) and -65.7% (active) | 33.2% (inactive) | 103% (inactive) and -23.3% (active) | 101% (inactive) and -32.4% (active) | 92.9% (inactive) and 0.907% (active) | 106% (inactive) and 24.6% (inactive) | 114% (inactive) and 40% (inactive) | 108% (inactive) and 44.5% (inactive) | 101% (inactive) and 52.6% (inactive) | 113% (inactive) and 46.4% (inactive) | 110% (inactive) and -10.8% (active) | 106% (inactive) and 48.9% (inactive) | 102% (inactive) and 7.2% (active) | 103% (inactive) and 31.6% (inactive) | 93.3% (inactive) and 4.76% (active) | 108% (inactive) and 25.3% (inactive) |
| COc1cc2c(cc1OC)[C@@H]1N(CC2)C(=O)c2ccccc2[C@@]1(C)C(=O)O | 102% (inactive) | 99.8% (inactive) | 101% (inactive) | – | 101% (inactive) | 105% (inactive) | 105% (inactive) | 108% (inactive) | 117% (inactive) | 104% (inactive) | 106% (inactive) | 105% (inactive) | 113% (inactive) | 106% (inactive) | 108% (inactive) | 106% (inactive) | 116% (inactive) | 109% (inactive) | 97.4% (inactive) | 111% (inactive) |
| C/C=C/CC(C)C(O)[C@H](NC(=O)[C@@H]1CCCN1C(=O)C(C)(C)NC(=O)CCCCCCCCC)C(=O)N[C@@](C)(CC)C(=O)N[C@@H](CCC(N)=O)C(=O)N[C@H](CCC(N)=O)C(=O)NC(C)(C)C(=O)NC(C)(C)C(=O)N[C@@H](CCC(N)=O)C(=O)N[C@H](CC(C)C)C(=O)N[C@H](CO)CC(C)C (some centres undefined) | 15.6% (inactive) and 49.3% (inactive) | -32.9% (active) and -26.1% (active) | -32.1% (active) and 53.6% (inactive) | -43.6% (active) and 20.4% (inactive) | -54.6% (active) and 12.6% (inactive) | -57.3% (active) and 1.46% (active) | 14.7% (inactive) and 49.4% (inactive) | 18.8% (inactive) and 54.7% (inactive) | -32.1% (active) and 8.34% (active) | 5.65% (active) and 38.4% (inactive) | 2.04% (active) and 49.9% (inactive) | 81% (inactive) and 87.9% (inactive) | 37.6% (inactive) and 80.8% (inactive) | 34% (inactive) and 72.2% (inactive) | -51.7% (active) and -15.4% (active) | 19.7% (inactive) and 35.4% (inactive) | 28.6% (inactive) and 52% (inactive) | 38.1% (inactive) and 93% (inactive) | -2.63% (active) and 45.8% (inactive) | 33.5% (inactive) and 78.4% (inactive) |
| CC1=C2C(=C[C@@](C)(C=O)[C@@H]2O)C(=O)[C@](C)(O)C12CC2 | -24% (active) | 12.9% (inactive) | 14% (inactive) | 2% (active) | -79.5% (active) | 2.16% (active) | 22.6% (inactive) | 16.5% (inactive) | 14.5% (inactive) | 14.1% (inactive) | 6.05% (active) | 19.3% (inactive) | 11.1% (inactive) | 9.24% (active) | 33.5% (inactive) | 1.41% (active) | 11.7% (inactive) | 10.1% (inactive) | 3.05% (active) | 6.13% (active) |
| C/C=C/CC(C)C(O)[C@H](NC(=O)[C@@H]1CCCN1C(=O)C(C)(C)NC(=O)CCCCCCCCC)C(=O)NC(C)(C)C(=O)N[C@@H](CCC(N)=O)C(=O)N[C@H](CCC(N)=O)C(=O)NC(C)(C)C(=O)NC(C)(C)C(=O)N[C@@H](CCC(N)=O)C(=O)N[C@H](CC(C)C)C(=O)N[C@H](CO)CC(C)C (some centres undefined) | 37.1% (inactive) and -16.1% (active) | -41.2% (active) and -62.8% (active) | 6.89% (active) and -91.8% (active) | -31.6% (active) and -53.6% (active) | -93.3% (active) and -92.8% (active) | -78.5% (active) and -80.2% (active) | -12.7% (active) and -38.8% (active) | -48.2% (active) and -23.8% (active) | -57.3% (active) and 12.2% (inactive) | 16.4% (inactive) and 4.24% (active) | 50.4% (inactive) and -66.8% (active) | 60% (inactive) and 47.2% (inactive) | 61.8% (inactive) and 50.9% (inactive) | 30.5% (inactive) and 5.27% (active) | -36.6% (active) and -60.1% (active) | 51.1% (inactive) and 4.23% (active) | 24.8% (inactive) and 10.8% (inactive) | 33.1% (inactive) and 15.3% (inactive) | 2.98% (active) and -45.1% (active) | 13.1% (inactive) and 6.15% (active) |
| CN(CCF)/N=N/c1nc[nH]c1C(N)=O | 77% (inactive) | 64.2% (inactive) | 39.5% (inactive) | 23.3% (inactive) | 74.6% (inactive) | 17.5% (inactive) | 20.8% (inactive) | 18.7% (inactive) | 22.3% (inactive) | 27% (inactive) | 62.8% (inactive) | 44.2% (inactive) | -4.12% (active) | 44% (inactive) | 93.1% (inactive) | 32.5% (inactive) | 57.3% (inactive) | 25.9% (inactive) | 36.2% (inactive) | 24% (inactive) |
| C=C1[C@@H](C)C2[C@H](Cc3ccccc3)NC(=O)[C@]23[C@H](OC(C)=O)/C=C/[C@@](C)(O)C(=O)[C@@H](C)C/C=C/[C@H]3[C@@H]1O (some centres undefined) | 69.8% (inactive) | 22.3% (inactive) | 33% (inactive) | 51.3% (inactive) | 33.5% (inactive) | 1.65% (active) | 48.7% (inactive) | 62.3% (inactive) | 43.2% (inactive) | 74.6% (inactive) | 96.1% (inactive) | 34.7% (inactive) | 15.1% (inactive) | 8.46% (active) | 9.13% (active) | 98.5% (inactive) | 81.6% (inactive) | 77.2% (inactive) | 23.3% (inactive) | 44.4% (inactive) |
| COC1[C@@H]2C[C@H]3C(C)(C)O[C@@](C/C=C(/C)C(=O)O)(C2=O)[C@]32Oc3c(CC=C(C)C)c4c(c(O)c3C(=O)[C@H]12)C=CC(C)(C)O4 (some centres undefined) | -64.5% (active) | -68.6% (active) | -18.3% (active) | -53.9% (active) | -98.4% (active) | -97.2% (active) | -1.89% (active) | -8.14% (active) | 1.28% (active) | -58.5% (active) | -40% (active) | -33.7% (active) | 13.7% (inactive) | -26% (active) | 22.9% (inactive) | -10.9% (active) | -27.2% (active) | -14.7% (active) | -78.8% (active) | -61.4% (active) |
| CC1=C2C(=O)[C@](C)(CO)C=C2C(=O)[C@](C)(O)C12CC2 | -14.8% (active) | -34.7% (active) | 24.6% (inactive) | 22.3% (inactive) | 24.2% (inactive) | -25.9% (active) | 13.9% (inactive) | 27.3% (inactive) | 12.8% (inactive) | 33% (inactive) | 10.2% (inactive) | 44.4% (inactive) | 24.2% (inactive) | 18.9% (inactive) | 80.4% (inactive) | 5.56% (active) | 6.69% (active) | 9.68% (active) | 1.34% (active) | 5.03% (active) |
| C/C=C/CC(C)C(O)[C@H](NC(=O)[C@@H]1CCCN1C(=O)C(C)(C)NC(=O)CCCCCCCCC)C(=O)N[C@@](C)(CC)C(=O)N[C@@H](CCC(N)=O)C(=O)N[C@H](CCC(N)=O)C(=O)NC(C)(C)C(=O)N[C@@](C)(CC)C(=O)N[C@@H](CCC(N)=O)C(=O)N[C@H](CC(C)C)C(=O)N[C@H](CO)CC(C)C (some centres undefined) | 105% (inactive) and -48.3% (active) | 101% (inactive) and -77.6% (active) | 106% (inactive) and -96.8% (active) | 100% (inactive) and -67.5% (active) | 99.9% (inactive) and -90.2% (active) | 101% (inactive) and -88.2% (active) | 98.9% (inactive) and -46.2% (active) | 101% (inactive) and -14.5% (active) | 92% (inactive) and 11.3% (inactive) | 99.4% (inactive) and -48.6% (active) | 106% (inactive) and -64.3% (active) | 106% (inactive) and 19.2% (inactive) | 111% (inactive) and -11.2% (active) | 106% (inactive) and -23.2% (active) | 109% (inactive) and -71.9% (active) | 106% (inactive) and -38.7% (active) | 95.9% (inactive) and -31.3% (active) | 99.1% (inactive) and 3.5% (active) | 96.1% (inactive) and -68.2% (active) | 102% (inactive) and 0.686% (active) |
